Among the data in PubChem BioAssay AID485317 (Broad Institute, 2010) are inhibition values, retold here.

About 11,000 (3.8%) of roughly 290,000 compounds were called active. What follows is part of a selection rich in actives, with near analogues and random picks from the rest. A number with no mark means an inactive call.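 How the source made its calls: active means mean replicate inhibition above about 79%, with every replicate also reaching it (limit read from the data); inconclusive means only one of the two criteria met; inactive means mean below limit and not every replicate reaching it.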

As usually defined, the inhibition is the relative decrease from the control value, in per cent.

In this test the target is FAD-linked sulfhydryl oxidase ALR (Homo sapiens) (UniProt P55789). Nature of the test: inhibitors of human ALR sulfhydryl oxidase, primary screen, biochemical, H2O2 detection, HRP-luminol luminescence, single point (AID 485317). Particulars: purified ALR, DTT oxidation, hits give high values, concentration not given here.
FAD-linked sulfhydryl oxidase ALR (Homo sapiens), sequence (P55789 whole entry, looked up): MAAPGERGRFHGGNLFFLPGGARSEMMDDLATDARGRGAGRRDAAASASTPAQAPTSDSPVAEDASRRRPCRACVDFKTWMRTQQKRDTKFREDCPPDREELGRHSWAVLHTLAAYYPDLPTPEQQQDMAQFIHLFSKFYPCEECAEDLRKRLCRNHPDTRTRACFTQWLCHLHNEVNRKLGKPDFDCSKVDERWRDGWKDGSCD
As to `CCOC(=O)CSc1nc2ccc(C)cc2[nH]1`, the inhibition is -3.78%.

With `CCn1c(Cc2ccccc2)nnc1SCC(=O)Nc1ccccc1`, the inhibition is -28.7%.

With `COc1cc(C(=O)N(C)Cc2cccc(OC)c2OC)ccc1OCC(=O)Nc1cccc(C(F)(F)F)c1`, the inhibition is -114%.

Regarding `Cc1cc(C(=O)OCC(=O)N2C(C)CCCC2C)c2ccccc2n1` (stereo not given), the inhibition was -5.22%.

As for `COC(=O)c1sc(-c2ccc(C(C)(C)C)cc2)cc1NC(=O)/C=C/C(=O)O`, the inhibition was 98.3% (active).

`COc1cc(-c2c(-c3ccc4c(c3)OCO4)noc2C)ccc1F`: the inhibition was 3.17%.

For the compound `[O-][n+]1ccc(OCc2ccccc2)cc1`, the inhibition is -3.31%.

For the compound `O=C(CSc1nnc(-c2cccs2)n1Cc1ccco1)c1ccc2c(c1)OCO2`, the inhibition is 0.1%.

In the case of `CC(C)NC(=O)c1ccccc1S(=O)c1ccccc1C#N` (stereo not given), the inhibition is 99.6% (active).

In the case of `COC(=O)c1cccc(NC(=O)CSc2nc(C)cc(=O)[nH]2)c1`, the inhibition was 98.5% (active).

For `CCCN(CC1CC1)C(=S)NC(=O)c1ccccc1Br`, the inhibition is -2.06%.

For `COC(=O)c1c(NC(=O)c2ccccc2F)sc2c1C(C(=O)OC)CC2` (stereo not given), the inhibition is 1.9%.

In the case of `CN(C)S(=O)(=O)c1cccc(NC(=O)COc2ccc3ccccc3c2)c1`, the inhibition is -11.4%.

With `Cc1cc(C)n2nc(C(=O)OCC(=O)N(C)CC(=O)Nc3ccc(F)cc3)nc2n1`, the inhibition was 2.76%.

With `Cc1cc(-c2n[nH]c(=S)n2-c2ccc(C)c(C)c2)no1`, the inhibition is 96% (active).

Consider `O=C(O)c1cccc(NC(=O)c2cc(-c3cccc(Cl)c3)nc3ccccc23)c1`, for which the inhibition is 98.6% (active).

Consider `Cc1cc(O)ccc1-c1cnc2ccccc2n1`, for which the inhibition was 58%.

Consider `CCN(CC)c1ccc(/C=N/NC(=O)CNC(=O)c2cccnc2)cc1`, for which the inhibition is 98.6% (active).

As to `COc1cccc(C2SCC(=O)N2c2cccc(C)c2)c1OC` (stereo not given), the inhibition is -42.2%.

With `CCN(C(=O)CSc1ncnc2c1cnn2-c1ccccc1)C1CCS(=O)(=O)C1` (stereo not given), the inhibition was 8.44%.

As to `Cc1cccc(NC(=O)c2ccc(S(=O)(=O)N(C)CC3CCCO3)cc2)c1C` (stereo not given), the inhibition is -10.6%.

As for `CCOc1ccc(NC(=O)CN(C)C(=O)COc2cccc(CC)c2)cc1OCC`, the inhibition is -14.9%.

`O=C1C=C(c2cccc(Cl)c2O)C[C@@H](c2ccc(F)cc2)C1`: the inhibition is 19.8%.

As for `COc1ccc(NC(=O)CCN2CCCC2)c(OC)c1`, the inhibition is -4.61%.

Regarding `O=C(Cn1cnc2ccccc2c1=O)NNC(=O)c1ccccc1F`, the inhibition was 29.2%.
